Measured values reported in the supplement of paper PMC6555819.

Tests used:
Test in all cases: PBM binding z-score (relative to random genomic background probes); higher = stronger binding; sequences stand for … in GC…GCGATTGACAGCGTAGAATGAAGG
[1] = test system: PPARg:RXRa DBDmut IVT, anti-RXR (DBD mutation: RXRa K156A/R161A, NR concentration 270 nM, RXRa partner concentration 90 nM)
How it was run: (§1)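 For binding z-scores, the reference was random background probes on custom Agilent 4×180K protein-binding microarrays. These arrays were incubated 1 h with ligand-free nuclear receptor dimers in PBS pH 7.4, 2% milk, 0.02% Triton X-100, 1 mM DTT, 0.2 mg/mL BSA and 0.4 mg/ml salmon testes DNA. Fluorescence was scanned after antibody detection of each partner (one per run) and regression-normalized.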

[2] = test system: PPARg:RXRa IVT, anti-PPARg (NR concentration 270 nM, RXRa partner concentration 90 nM)
How it was run: as §1

[3] = test system: PPARg DBDmut:RXRa IVT, anti-PPARg (DBD mutation: PPARg1 K132A/R137A, NR concentration 270 nM, RXRa partner concentration 90 nM)
How it was run: as §1

[4] = test system: PPARg DBDmut IVT, anti-PPARg (DBD mutation: PPARg1 K132A/R137A, NR concentration 270 nM)
How it was run: as §1

[5] = test system: PPARg homodimer (NR concentration 180 nM)
How it was run: as §1

[6] = test system: PXR:RXRa (NR concentration 270 nM, RXRa partner concentration 90 nM)
How it was run: as §1

[7] = test system: PXR homodimer (NR concentration 270 nM)
How it was run: as §1

[8] = test system: RARa:RXR (NR concentration 270 nM, RXRa partner concentration 90 nM)
How it was run: as §1

[9] = test system: RARa homodimer (NR concentration 270 nM)
How it was run: as §1

[10] = test system: RARb:RXRa (NR concentration 270 nM, RXRa partner concentration 90 nM)
How it was run: as §1

Sequence	PBM binding z-score [1]	PBM binding z-score [2]	PBM binding z-score [3]	PBM binding z-score [4]	PBM binding z-score [5]	PBM binding z-score [6]	PBM binding z-score [7]	PBM binding z-score [8]	PBM binding z-score [9]	PBM binding z-score [10]
TTACCAAAGTGAAGGTCGTTGATCCCTCTGTAGA	0.0303	0.266	-1.3	-0.698	0.00936	1.15	0.234	1	-0.568	0.632
GCTCGGAGGACACGGTCAGAGCTTTGTCCGTAGA	-0.213	-0.07	-1.69	-1.2	-0.679	-0.581	-1.34	-0.541	-1.26	2.09
TCTAGCAGGCCAGCGGGTCACTCAAGAGGTACGG	0.972	1.03	-0.284	-0.723	0.406	1.12	-0.865	1.81	-0.465	1.81
CCTACTGTGCCATCAGGTCATTGATATCAACGTT	4.55	4.14	2.09	1.29	2.2	2.45	1.76	2.79	2.21	2.25
CGAACGAGGGCATGAGTTGAAAGCAAATGCCGAT	2.92	2.09	-0.35	-0.394	0.0525	0.538	-0.57	0.846	-0.757	1.96
GCTGCTAGGTCAACTGATGGTCAGCCAAAGCTCG	4.84	3.92	0.564	-0.45	1.57	1.39	-0.698	2.93	-0.0572	4.27
CCGGCTGGGGCAAAGGTTACCATACTCAGTACGA	0.545	3.78	-0.945	-1.06	1.1	2.59	-0.422	3.83	-0.653	2.41
CCTTACGGGTCACTCCAGGTTATAGAATCGGAGT	2.67	3.47	1.31	0.0238	1.95	5.29	0.455	4.11	0.74	3.68
CCAGACAGGTGAGAAGGTATCTCAGCCTCGATTA	0.865	0.119	-1.02	-0.0601	0.414	-0.407	0.0596	0.185	0.147	0.303
